Screening data: PubChem, National Center for Advancing Translational Sciences (NCATS)
HCV inh: inhibitors of hepatitis C virus infection; AID 651820; 340,000 tested, 3.4% active; Potency, µM (top dose mostly 41.8 µM), inactives show at the highest dose activity change, negative = inhibition, most hits filed as inhibitors; Huh7.5.1 HCVcc-Cre infection, luciferase reporter, 44 h; further: potency means the concentration at half of the fitted maximal effect; on the % scale 0 is the no-effect control and ±100 the full control effect
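Infectious HCV cell culture screen: compound-treated cells (1,000/well, pre-plated 4 h) are infected with HCVcc-Cre at roughly 0.5 moi and grown 44 h. Infection is quantified by luciferase signal after 15 min substrate incubation at room temperature.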
Pf growth 96h: P. falciparum growth inhibition at 96 hour, primary screen for plastid delayed-death inhibitors | 320,000 tested, 6.9% active | Potency, µM (top dose mostly 28.7 µM), inactives show at the highest dose activity change, negative = inhibition, usual class: inhibitors | P. falciparum luciferase reporter growth, 96 h; further: potency means the concentration at half of the fitted maximal effect; on the % scale 0 is the no-effect control and ±100 the full control effect
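Plates of compound plus infected erythrocytes (2% hematocrit, 0.05% parasitemia final) incubate 96 hours, 37 C, 5% CO2. Detection reagent added; reduced luminescence from the parasites' luciferase reporter flags inhibition.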
HCMV inh: human cytomegalovirus inhibition; 410,000 tested, 4.5% active; HFF cells, HCMV-luciferase reporter, 72 h; stronger effect = lower value; AID 1259415; activity change, negative = inhibition, % at 57.5 µM; in the data active means activity change below about -60%; inconclusive means no clear call, values can overlap the other calls; inactive means above about -39%; further: on the % scale 0 is the no-effect control and ±100 the full control effect
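Two-dose cell screen: HFF monolayers treated with compounds and infected with luciferase-expressing HCMV at 1 PFU/cell, 72 h at 37C, then lysed for luciferase measurement.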
Sm TGR inh: S. mansoni TGR enzyme inhibition; Q962Y6; purified TGR, DTNB reduction, TNB absorbance 405 nm; Potency, µM (doses to about 114 µM), for the others: top-dose activity change, negative = inhibition, hits mostly inhibitors; 360,000 tested, 3% active; further: potency means the concentration at half of the fitted maximal effect; on the % scale 0 is the no-effect control and ±100 the full control effect; nearly all actives have a fitted effect of over 60% in size
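TGR 20 nM + NADPH 100 uM (dispensed conc.), cpd preinc 15 min RT; start with NADPH (500 uM addition) then DTNB (15 mM addition). Kinetic TNB absorbance, 405 nm filter. Four-parameter Hill fit across titration.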
Pf growth 48h: P. falciparum growth inhibition at 48 hours (one generation). Potency, µM (highest dose often 28.7 µM), for inactives: top-dose activity change, negative = inhibition, usual class: inhibitors. P. falciparum luciferase growth in erythrocytes, 48 h. 310,000 tested, 5.9% active. AID 504832; further: potency means the concentration at half of the fitted maximal effect; on the % scale 0 is the no-effect control and ±100 the full control effect
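Parasite viability was followed by luminescence of a genomically integrated firefly luciferase. Cultures held 0.1% parasitemia at 2% hematocrit (final), incubated under 5% CO2 at 37 C.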
SARS PLpro yeast: blocks SARS-CoV papain-like protease in a yeast assay | S. cerevisiae expressing SARS-CoV PLpro, growth rescue | Potency, µM (top dose mostly 32.9 µM), without a hit: at the highest dose activity, positive = growth rescue, usual class: activators | 330,000 tested, 0.19% active; calls by dose curve; further: potency means the concentration at half of the fitted maximal effect; 0% is about no effect; nearly all actives have a fitted effect of over 55% in size
Starred values were filed as active, the others as inactive; ? = inconclusive; · = no result shown; [ ] = remark or other dose. Only some compounds are listed: those with a hit (about 15% of all), similar ones and a draw of the others. Unless noted, the call rests on the fitted dose curve; in most records, active means well fitted curve in the direction sought with a large enough effect; inconclusive means small, poorly fitted or top-dose-only effect, or another doubt; inactive means no such curve, though single readings can be large; an effect the other way counts as inactive or inconclusive.

SMILES	HCV inh	Pf growth 96h	HCMV inh	Sm TGR inh	Pf growth 48h	SARS PLpro yeast
COc1ccc(S(=O)(=O)N2c3ccccc3OCC2C)cc1 (stereo not given)	?	?	-66*	2%	?	-6%
CCC(C(=O)Nc1ccc(C(C)=O)cc1)n1cnc2nc3c(cc2c1=O)CCCC3 (stereo not given)	·	·	29	4%	·	·
COc1cccc(-c2nc(S(=O)(=O)c3ccc(C)cc3)c(N3CCCCCC3)o2)c1	·	·	-1	5%	·	·
CCOC(=O)c1c(NC(=O)C2COc3ccccc3O2)sc2c1CCN(Cc1ccccc1)C2 (stereo not given)	?	2.3µM*	-32	1%	4.7µM*	-56%
CCOc1ccc(Cn2nnc(C(=O)NCCc3ccccc3)c2N)cc1	1%	?	-12	-4%	·	2%
COc1ccc(CCNC(=O)CSc2cn(CCNC(=O)c3c(F)cccc3F)c3ccccc23)cc1OC	·	·	-15	1%	·	·
Clc1ccc(-c2nc3ncccn3c2Nc2ccc3c(c2)OCO3)cc1	0%	4.1µM*	-2	-7%	4.1µM*	8%
CCN(Cc1ccccc1)C(=O)CCS(=O)(=O)c1cc2c(cc1Cl)NC(=O)CO2	3%	?	-5	-1%	-18%	-1%
O=C(Nc1cc(SCCO)cc([N+](=O)[O-])c1)c1ccc(Br)o1	?	?	-36	7%	?	-5%
Cc1ccc2oc(Nc3nc(-c4ccccc4)cc(=O)[nH]3)nc2c1	0%	0.83µM*	-101*	6%	?	0%
C[C@H](NC(=O)c1ccccc1)C(=O)Nc1nc(-c2ccccn2)cs1	?	-10%	-1	3%	?	-1%
O=C(CCCCCNC(=S)Nc1ccccc1)C[N+](=O)[O-]	6%	-4%	50	25µM*	-9%	-3%
COc1ccc([N+](=O)[O-])cc1C(=O)Nc1ccc(Cc2ccncc2)cc1	0%	44%	-18	6%	-16%	0%
CCC(=O)Nc1ccc(NC(=O)c2cccc(OC)c2)nc1	0%	-8%	74	-7%	392%	-9%
COC(=O)c1ccc(NC(=O)c2c(C(=O)Nc3ccccc3)sc3nc(C)cc(=O)n23)cc1	-1%	12µM*	-14	-23%	7%	0%
CCOC(=O)c1c(NC(C)=O)sc(/C(C)=N/Nc2ccc(C(=O)O)cc2)c1C	?	22%	-24	0%	-7%	2%
O=C1C(=O)N(CCN2CCOCC2)C(c2ccc(Cl)cc2)/C1=C(/O)c1ccc(S(=O)(=O)N2CCOCC2)cc1 (stereo not given)	22%	2.6µM*	·	2%	-40%	3%
O=C(NC1CCS(=O)(=O)C1)Oc1ccc(Cl)cc1 (stereo not given)	16%	57%	-106*	0%	·	2%
COc1ccc(C(=O)N/N=C\c2ccc(OC)c(COc3ccccc3Br)c2)c(OC)c1	18µM*	-20%	-18	-12%	-6%	-3%
C/C(=N\NC(=O)c1ccco1)c1cc2ccccc2o1	-5%	-26%	59	-9%	80%	-11%
Cc1c(C(=O)NCc2ccccc2)oc2ccc(S(=O)(=O)N3CCCC3)cc12	3%	?	83	?	·	4%
COc1ccc(NC(=O)CSc2oc(-c3ccc(F)cc3)nc2S(=O)(=O)c2ccc(C)cc2)c(OC)c1	·	·	-8	45µM*	·	·
Cc1ccc(NC(=O)c2ccc(F)c(S(=O)(=O)N3CCOCC3)c2)cc1F	·	36%	-69*	0%	?	5%
O=C(NNC(=O)c1ccccc1OCc1ccccc1)c1ccccc1F	-26%	68%	132	-3%	41%	0%
O=C(N/C(C(=O)N1CCOCC1)=C(\Sc1ncccn1)c1ccccc1)c1ccccc1	11%	-1%	20	40µM*	-10%	-3%
SMILES	HCV inh	Pf growth 96h	HCMV inh	Sm TGR inh	Pf growth 48h	SARS PLpro yeast
CCc1nc(SCC(=O)N2c3ccccc3Sc3ccccc32)c2ccccc2n1	?	?	?	-2%	?	-2%
Cc1cc(C)cc(N(CC(=O)NCc2ccco2)C(=O)CCC(=O)Nc2ccccn2)c1	11%	50%	-32	?	?	1%
CCOC(=O)Cn1c(CN2CCN(C(c3ccccc3)c3ccccc3)CC2)nc2c1c(=O)n(C)c(=O)n2C	?	1.9µM*	0	-24%	4.1µM*	-8%
COc1ccc(-c2noc(-c3ccc(NC4CCCC4)c([N+](=O)[O-])c3)n2)cc1OC	·	·	10	5%	·	·
CCOc1ccc(/C=N/NC(=O)c2cc(-c3ccco3)nc3ccccc23)cc1	?	5%	127	2%	-17%	-5%
CN1CCN(C(=O)CSc2nc(-c3cccs3)cc(-c3cccs3)c2C#N)CC1	?	2.1µM*	·	5%	?	0%
COc1ccc(NC(=O)CN(C)C(=O)C(C)Oc2ccc(Br)cc2)cc1 (stereo not given)	-15%	-6%	?	-4%	10%	-1%
Cc1ccc(C)c(OCC(O)CNC2CCCC2)c1 (stereo not given)	-2%	?	71	3%	?	0%
CCOC(=O)Cc1csc(NS(=O)(=O)c2ccc(Cl)cc2)n1	38%	8.3µM*	40	-3%	?	-1%
COc1ccc(C(=O)N2CCN(c3ccccc3Cl)CC2)cc1S(=O)(=O)NC1CC1	5%	?	44	?	?	2%
CC(C)CN(CC(C)C)C1=N/C(=C\c2ccco2)C(=O)N1c1ccccc1	8%	17%	-5	6.3µM*	?	-2%
COc1ccc(C(C(=O)NCc2ccccc2)N(C(=O)c2snc(C(N)=O)c2N)c2ccccc2OC)cc1 (stereo not given)	?	-15%	?	3%	5.2µM*	3%
Cc1cc(O)c(C(C)C)cc1NC(=O)Nc1cccc2ccccc12	?	?	39	-15%	10µM*	-1%
COc1cc(C(=O)/C=C/c2cccnc2)c([N+](=O)[O-])cc1OC	?	?	-100*	?	2.9µM*	4%
COC(=O)c1sccc1NC(=O)Nc1cc(C)cc(C)c1	-13%	4.7µM*	19	0%	55%	-7%
CC(C)n1cc(NC(=O)COc2ccccc2Cl)cn1	6%	?	-61*	-1%	32%	-13%
COc1ccccc1OCCNc1ccc(S(=O)(=O)N2CCCC2)cn1	?	0%	-18	-2%	-19%	-2%
Cc1ccc(C23CC4CC(CC(NC(=O)NCCN(C)C)(C4)C2)C3)cc1	?	?	-6	-23%	·	0%
C#CCOc1ccc(C2C3=C(CC(C)(C)CC3=O)N(CC(=O)O)C3=C2C(=O)CC(C)(C)C3)cc1	18%	?	1	0%	-13%	-3%
COC(=O)c1cc(NC(=O)Nc2cccc(Cl)c2)ccc1Cl	10µM*	15µM*	-99*	2%	9.3µM*	-22%
Cc1ccc(S(=O)(=O)NCC(=O)N(CCc2ccccc2)CC(=O)NCc2ccco2)cc1	-27%	?	-35	35µM*	-27%	2%
Cc1ccc(C)c(C(Nc2ccccc2)c2ccc3ccc(C)nc3c2O)c1 (stereo not given)	·	·	15	·	·	·
CCn1cc(C(=O)NCCN(CC(C)C)CC(C)C)c(=O)c2cc(S(=O)(=O)N3CCOCC3)ccc21	-17%	0%	11	-2%	?	1%
